Reference: PubChem BioAssay AID1159580 (chemical genetic matrix, 2015)
Where “and” joins values, the source holds several entries; their conditions need not be identical. Equal values may be shown once. The campaign covered roughly 5,500 compounds. About 2,000 (36%) were called active. About 18% were inconclusive and are not listed. No stated cut-off is given here; in the data, active means normalized growth mostly below about 0.91 (no sharp cut-off); inconclusive means no clear call, values can overlap the other calls; inactive means mostly above about 0.92. This is one part of the list.

Assay: chemical genetic growth profiling, strain panel (AID 1159580);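 further: tested at 20 µM; growth read once vehicle control cultures reached saturation at 30 °C; 1 = growth at the plate median or of vehicle wells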
Settings: S. cerevisiae deletion strains, growth OD

Measured: normalized growth

NC(=O)NC(=O)Cc1ccccc1
inactive: locus YAL013W, strain DEP1, stronger effect = lower value 1.03 | locus YAL021C, strain ccr4, stronger effect = lower value 0.999 | locus YAL026C, strain drs2, stronger effect = lower value 0.976 | locus YAL030W, strain snc1, stronger effect = lower value 0.995 | locus YBL061C, strain skt5, stronger effect = lower value 0.975 | locus YBR009C, strain hhf1, stronger effect = lower value 1.04 | locus YBR021W, strain FUR4, stronger effect = lower value 1.02 | locus YBR023C, strain chs3, stronger effect = lower value 0.974 | locus YBR171W, strain sec66, stronger effect = lower value 0.992 | locus YBR229C, strain ROT2, stronger effect = lower value 0.995 | locus YBR231C, strain swc5, stronger effect = lower value 1.01 | locus YBR279W, strain paf1, stronger effect = lower value 0.979 | locus YCL011C, strain gbp2, stronger effect = lower value 0.961 | locus YCL016C, strain dcc1, stronger effect = lower value 0.96 | locus YCL029C, strain bik1, stronger effect = lower value 0.997 | locus YCL069W, strain vba3, stronger effect = lower value 1.01 | locus YCR088W, strain abp1, stronger effect = lower value 0.993 | locus YDL005C, strain med2, stronger effect = lower value 0.98 | locus YDL035C, strain GPR1, stronger effect = lower value 1.02 | locus YDL040C, strain nat1, stronger effect = lower value 0.991 | locus YDL074C, strain BRE1, stronger effect = lower value 1.16 | locus YDL101C, strain DUN1, stronger effect = lower value 1 | locus YDL134C, strain PPH21, stronger effect = lower value 1 | locus YDL185W, strain tfp1, stronger effect = lower value 0.992 | locus YDL192W, strain arf1, stronger effect = lower value 0.991 | locus YDR001C, strain nth1, stronger effect = lower value 0.98 | locus YDR069C, strain doa4, stronger effect = lower value 0.99 | locus YDR101C, strain arx1, stronger effect = lower value 0.994 | locus YDR137W, strain rgp1, stronger effect = lower value 0.979 | locus YDR150W, strain NUM1, stronger effect = lower value 1.01 | locus YDR159W, strain sac3, stronger effect = lower value 0.997 | locus YDR162C, strain NBP2, stronger effect = lower value 1.04 | locus YDR195W, strain ref2 0.994 | locus YDR297W, strain sur2, stronger effect = lower value 0.996 | locus YDR318W, strain mcm21, stronger effect = lower value 0.993 | locus YDR334W, strain swr1, stronger effect = lower value 0.978 | locus YDR335W, strain msn5, stronger effect = lower value 0.964 | locus YDR388W, stronger effect = lower value 0.995 | locus YDR392W, strain spt3, stronger effect = lower value 0.916 | locus YDR502C, strain sam2, stronger effect = lower value 1.01 | locus YEL003W, strain gim4, stronger effect = lower value 0.998 | locus YEL037C, strain rad23, stronger effect = lower value 0.983 | locus YEL061C, strain CIN8 (second series), stronger effect = lower value 0.976 | locus YEL061C, strain CIN8, stronger effect = lower value 1.03 | locus YER015W, strain faa2, stronger effect = lower value 0.99 | locus YER016W, strain bim1, stronger effect = lower value 0.96 | locus YER110C, stronger effect = lower value 0.998 | locus YER111C, strain swi4, stronger effect = lower value 0.981 | locus YER155C, strain BEM2 (second series), stronger effect = lower value 1.04 | locus YER155C, strain BEM2, stronger effect = lower value 1 | locus YER167W, strain BCK2, stronger effect = lower value 1 | locus YFR010W, strain ubp6, stronger effect = lower value 1.01 | locus YGL078C, strain dbp3, stronger effect = lower value 1 | locus YGL086W, strain mad1, stronger effect = lower value 0.995 | locus YGL167C, strain pmr1, stronger effect = lower value 1 | locus YGL173C, strain kem1, stronger effect = lower value 1.04 | locus YGL227W, strain vid30, stronger effect = lower value 1 | locus YGL240W, strain doc1, stronger effect = lower value 1.04 | locus YGL248W, strain PDE1, stronger effect = lower value 1 | locus YGL253W, strain hxk2, stronger effect = lower value 0.955 | locus YGR078C, strain PAC10, stronger effect = lower value 1.01 | locus YGR135W, strain pre9, stronger effect = lower value 0.993 | locus YGR229C, strain SMI1, stronger effect = lower value 1.13 | locus YGR252W, strain gcn5, stronger effect = lower value 1.14 | locus YHR013C, strain ard1, stronger effect = lower value 0.964 | locus YHR027C, strain rpn1, stronger effect = lower value 0.999 | locus YHR030C, strain SLT2, stronger effect = lower value 1 and 0.964 | locus YHR079C, strain IRE1 (second series), stronger effect = lower value 1 | locus YHR079C, strain IRE1, stronger effect = lower value 0.978 | locus YHR094C, strain hxt1, stronger effect = lower value 1 | locus YHR129C, strain ARP1, stronger effect = lower value 1 | locus YHR142W, strain chs7, stronger effect = lower value 0.931 | locus YHR200W, strain rpn10, stronger effect = lower value 0.991 | locus YIL066C, strain RNR3, stronger effect = lower value 1.01 | locus YIL073C, strain SPO22, stronger effect = lower value 0.979 | locus YIL125W, strain kgd1, stronger effect = lower value 1 | locus YIR030C, strain dcg1, stronger effect = lower value 0.995 | locus YJL092W, strain hpr5, stronger effect = lower value 0.977 | locus YJL095W, strain BCK1 (second series), stronger effect = lower value 0.967 | locus YJL095W, strain BCK1, stronger effect = lower value 1.04 and 0.989 | locus YJL115W, strain asf1, stronger effect = lower value 0.957 | locus YJL129C, strain trk1, stronger effect = lower value 0.955 | locus YJL134W, strain LCB3, stronger effect = lower value 1.01 | locus YJL154C, strain vps35, stronger effect = lower value 0.984 | locus YJL164C, strain tpk1, stronger effect = lower value 0.998 | locus YJL166W, strain qcr8, stronger effect = lower value 1 | locus YJL168C, strain set2, stronger effect = lower value 0.997 | locus YJL187C, strain SWE1 (second series), stronger effect = lower value 0.995 | locus YJL187C, strain SWE1, stronger effect = lower value 0.994 | locus YJR043C, strain POL32, stronger effect = lower value 1.03 | locus YJR066W, strain TOR1, stronger effect = lower value 0.931
